Bioassay records as filed in PubChem.
UbGFP stabilizer = ubiquitin-GFP accumulation via proteasome inhibition. AID 526. Potency, µM (series often up to 45.9 µM), inactives show at the highest dose activation (GFP accumulation), hits mostly activators. 67,000 tested, under 10 active. Ubiquitin-GFP reporter cells, proteasome inhibition, GFP fluorescence; response scale: untreated = 0%, 10 µM MG-132 = 100%; active means well fitted activation curve with a large enough effect, not every such curve was filed as active; inconclusive means small, poorly fitted or top-dose-only effect, or another doubt; inactive means no such curve, though single readings can be large or run the other way
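Proteasome block read as GFP accumulation: ubiquitin(G76V)-GFP U2OS cells exposed to compound (2.9 nM–46 uM) for 4 hr at 37 C. Normalization used untreated cells as 0% and 10 uM MG-132 as 100%; concentration-response curves fitted.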
GBA activity = modulators of human glucocerebrosidase; Potency, µM; purified enzyme, resorufin glucoside fluorescence (screen aimed at inhibitors), 20 min; P04062; 1.1% of 48,000 active; in the data active means potency below about 15 µM; inconclusive means mostly about 16 µM to 33 µM;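 further: the screen sought inhibitors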
Target sequence (P04062 whole entry, looked up): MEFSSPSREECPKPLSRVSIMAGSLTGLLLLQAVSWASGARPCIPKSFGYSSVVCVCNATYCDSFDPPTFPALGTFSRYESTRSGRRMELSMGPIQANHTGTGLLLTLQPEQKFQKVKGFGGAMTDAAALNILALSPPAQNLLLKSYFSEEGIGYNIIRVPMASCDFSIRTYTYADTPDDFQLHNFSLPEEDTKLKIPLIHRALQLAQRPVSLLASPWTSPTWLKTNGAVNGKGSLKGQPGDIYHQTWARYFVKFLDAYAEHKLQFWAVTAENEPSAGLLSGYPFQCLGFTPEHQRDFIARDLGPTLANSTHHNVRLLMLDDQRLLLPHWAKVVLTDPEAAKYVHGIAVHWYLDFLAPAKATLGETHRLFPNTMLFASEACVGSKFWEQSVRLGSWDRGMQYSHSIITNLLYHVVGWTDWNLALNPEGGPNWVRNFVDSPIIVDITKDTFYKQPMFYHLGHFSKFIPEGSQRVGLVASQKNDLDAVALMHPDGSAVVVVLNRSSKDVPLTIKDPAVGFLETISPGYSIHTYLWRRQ
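Normal human glucocerebrosidase (0.2 nM final) was assayed with resorufin β-D-glucopyranoside (30 uM final) in 50mM citric acid/KH2PO4, 10mM sodium taurocholate, 0.01% tween-20, pH 5.9. Compounds were titrated; fluorescence (Ex 548, Em 600) read after 20 min at RT.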
TSHR agonist = agonists of human thyroid stimulating hormone receptor | HEK293-CNG-TSHR cells (CNG channel as cAMP sensor), membrane potential dye, cAMP | 0.48% of 73,000 active | P16473 | AID 926 | Potency, µM (titrated, usually from 57.1 µM), inactives show at the highest dose activation, most hits filed as activators; active means well fitted activation curve with a large enough effect in the main read-out, with a control signal flat, not every such curve was filed as active; inconclusive means small, poorly fitted or top-dose-only effect, or a change in a side signal; inactive means no such curve, though single readings can be large or run the other way; % of control where 0% means no effect;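 further: the control signal comes from parental cells without the receptor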
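cAMP rise detected as CNG-channel membrane depolarization by fluorescent dye (emission 590 nm), 30 min after compound, following 60 min dye loading containing 100 uM RO 20-1724 at room temperature. Cells: TSHR/CNG HEK 293, with parental CNG HEK 293 as control.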
USP2a inh = inhibitors of human ubiquitin-specific protease USP2a; USP2a enzymatic assay, qHTS inhibition; Potency, µM (doses to about 38.3 µM), without a hit: at the top dose activity change, negative = inhibition, usual class: inhibitors; 0.1% of 60,000 active; AID 927; further: nearly all actives have a fitted effect of over 60% in size
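USP2 core (20 nM final) was preincubated with compound for 30 min at RT in 20 mM Tris-HCl pH 8.0, 2 mM CaCl2, 2 mM beta-mercaptoethanol; Ub-PLA2 (20 nM) plus NBD C6-HPC (20 uM) then added, fluorescence read after 2.5 h.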
HEK293 cAMP ctrl = raises cAMP in parental HEK293 cells, TSHR agonist counter-screen | parental HEK293 CNG cAMP sensor, membrane potential fluorescence | Potency, µM (series often up to 57.1 µM), without a hit: at the top dose activation, most hits filed as activators | 2.5% of 73,000 active | AID 938; further: % of control where 0% means no effect; nearly all actives have a fitted effect of over 55% in size
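Parental HEK 293 cells stably expressing a modified CNG channel (no TSHR) report cAMP rise as membrane depolarization. Membrane potential dye with 100 uM RO 20-1724 was loaded for 60 min at room temperature, then compound added for 30 min; fluorescence read at 590 nm.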
PK Bst = pyruvate kinase (B. stearothermophilus) modulation; purified pyruvate kinase, luminescence ATP production; ribose 5-phosphate activator present at AC10; Potency, µM; 1.2% of 51,000 active; in the data active means potency below about 11 µM; inconclusive means mostly about 12 µM to 25 µM;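 the screen sought inhibitors and activators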;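 further: scaled between full activation by ribose 5 phosphate and full inhibition by luteolin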
Starred values were filed as active, the others as inactive; i = inactive; ? = inconclusive; · = no result given; [ ] = dose if it differs, or a comment. Most compounds without a hit are left out; they make up all but 4.1% or so of the library. Unless noted, the call rests on the fitted dose curve; in most records, active means well fitted curve in the direction sought with a large enough effect; inconclusive means small, poorly fitted or top-dose-only effect, or another doubt; inactive means no such curve, though single readings can be large; an effect the other way counts as inactive or inconclusive. Potency means the concentration at half of the fitted maximal effect.

SMILES	UbGFP stabilizer	GBA activity	TSHR agonist	USP2a inh	HEK293 cAMP ctrl	PK Bst
COc1ccccc1C(=O)Nc1c2c(nn1-c1cccc(C)c1C)CS(=O)(=O)C2	0.0%	>76.9	?	3.5%	5.01µM*	>57
CCC(c1nnnn1Cc1ccc2c(c1)OCO2)N1CCN(c2ccc(OC)cc2)CC1 (centres undefined)	-2.0%	>76.9	?	·	?	>57
Cc1csc2nc(CSc3nncn3-c3ccccc3)c(Br)n12	·	>76.9	·	0.0%	-0.5%	·
O=C(c1ccccc1)n1nc(-c2ccccc2)nc1NCc1ccco1	-9.6%	·	25.1µM*	·	19.4%	·
Cc1cc(N2CCN(C)CC2)nc2ccc(NC(=O)c3ccc4c(c3)OCO4)cc12	-3.9%	1.06*	0.8%[11.4 µM]	23.8%	1.1%	·
CC(C)(C)n1cnc2cc(NS(=O)(=O)c3ccc(Br)cc3)ccc21	·	·	·	·	·	2.47*
CSc1nc(N(CCO)CCO)c2sc3nc(-c4ccco4)c4c(c3c2n1)CCC4	0.0%	>76.9	?	5.7%	25.1µM*	>57
c1ccc(-c2nnc(Cn3c4ccccc4c4nc5ccccc5nc43)o2)cc1	7.9%	>76.9	?	3.9%	?	>57
COc1ccccc1-c1nnc(Nc2nc3c(OC)cccc3s2)o1	-8.0%	>76.9	9.3%	18.4%	11.0%	>57
COc1ccccc1C(=O)NCCn1cc(SCC(=O)Nc2nnc(C)s2)c2ccccc21	3.5%	6.24*	8.4%	50.2%	11.1%	>57
COCCn1c(N)c(C(=O)NCC2CCCO2)c2nc3ccccc3nc21 (centres undefined)	·	·	·	·	·	>25.6
COc1cccc([C@@H]2Oc3ccc(OC)cc3/C(=N/O[C@@H](C)c3cn([C@H]4COC[C@H]4O)nn3)[C@@H]2O)c1	·	·	13.0%[11.4 µM]	·	2.5%[11.4 µM]	·
c1c2c(cc3sc(N4CCCCC4)nc13)OCO2	-16.6%	>76.9	3.4%	-15.9%	14.2%	6.18*
COc1cccc(Cn2c(=O)c(C)nc3cnc(N(C)C)nc32)c1	10.0%	·	?	128.4%	?	·
COc1ccc2c(c1)[C@]1(C)CCC[C@](C)(CO)[C@@H]1CC2	3.6%	·	·	·	-6.3%	·
O=c1cc(CSc2nnnn2-c2ccccc2)nc2nc[nH]n12	6.5%	>76.9	3.1%	0.0%	10.7%	>57
COc1ccc(N2CCN(Cc3nc(N)nc(N4CCCc5ccccc54)n3)CC2)cc1	-1.7%	7.62*	·	37.4%	1.5%	>57
CCN(C(=O)N(CC)c1ccccc1)c1ccccc1	·	·	?	·	15.8µM*	·
N[C@@H](Cn1ccc(=O)n(Cc2ccccc2C(=O)O)c1=O)C(=O)O	-2.3%	·	4.5%	·	1.0%	·
N[C@H](C(=O)O)c1cccc(O)c1	1.2%	·	-1.0%	·	6.6%	·
O=C(CN1C(=O)COc2ccccc21)N(Cc1cccnc1)Cc1cccc(F)c1	-6.5%	>76.9	?	37.3%	15.8µM*	>57
Cc1nc2cnc(N(C)C)nc2n(CCc2ccccc2)c1=O	4.9%	·	?	3.7%	15.8µM*	·
CN(C)CCNC(=O)c1ccc(Cc2nc3ccccc3[nH]2)cc1	·	·	-2.0%	·	-2.9%	·
Cc1noc(C)c1-c1nccc(-n2ccnc2)n1	-2.4%	·	8.0%	-5.7%	-10.3%	·
COc1ccc(S(=O)(=O)N2CCCCCC2)cc1C(=O)OCc1c(C)noc1C	-4.7%	>76.9	10.5%	4.3%	4.9%	>57
CC(C)(CNC(=O)c1cccs1)CNC(=O)c1cccs1	-6.2%	·	?	2.1%	31.6µM*	·
O=C(Nc1ccc(NC(=O)C23CC4CC(CC(C4)C2)C3)cn1)c1ccco1	4.5%	>76.9	1.1%	63.4%	0.1%	>57
Cc1ccc(C)c(OCC(=O)Nc2nonc2NC(=O)COc2cc(C)ccc2C)c1	1.7%	>76.9	?	51.5%	25.1µM*	>57
CCCCCn1c(CN(C)Cc2ccccc2)nc2c1c(=O)n(C)c(=O)n2C	12.9%	>76.9	?	27.0%	20µM*	>57
Cc1ccc(-n2ncc3c(NCCCOC(C)C)ncnc32)c(C)c1	·	·	·	·	·	>11.4
